Test results published in PubChem BioAssay (Tox21).
Inconclusive results are not listed. Activity calls are given as the source filed them. Unless noted, calls follow the shape of the dose curve; as a rule, active = well fitted curve in the direction sought with a large enough effect in the repeat runs; inconclusive = weak or mixed curves; inactive = no such curve, though single readings can be large; an effect the other way counts as inactive or inconclusive.

Legend:
[1] = qHTS assay for small molecule agonists of the p53 signaling pathway (AID 651631; calls by dose curve; also: nearly all actives have a fitted effect of over 15% in size)
How it was run: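 Agonist mode screen using a stably integrated beta-lactamase gene under p53 response elements in HCT-116 cells. Compound exposure lasts 16 h at 37 °C; fluorescence intensity is measured following 2 h FRET substrate loading.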

[2] = qHTS assay for small molecules that induce genotoxicity in human embryonic kidney cells expressing luciferase-tagged ATAD5 (AID 651632); also: nearly all actives have a fitted effect of over 15% in size
How it was run: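 Cells were seeded at 2,000 per well, dosed with compound, and incubated 16 hr at 37C in 5% CO2. Luciferase activity was then quantified after a 30 min room-temperature incubation with Amplite.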

[3] = qHTS assay for small molecule agonists of the p53 signaling pathway - cell viability (AID 651633; calls by dose curve;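 also: p53RE-bla HCT reporter cells with a stable beta-lactamase p53 reporter; series mostly up to about 83 µM; nearly all actives have a fitted effect of over 30% in size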)
How it was run: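 p53RE-bla cells were treated with compound for 16 hours at 37 C. Cytotoxicity was then measured as CellTiter-Glo luminescence after 30 min at room temperature.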

[4] = qHTS assay for small molecules that induce genotoxicity in human embryonic kidney cells expressing luciferase-tagged ATAD5 - cell viability (AID 651634; calls by dose curve; also: nearly all actives have a fitted effect of over 25% in size)
How it was run: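 Cells (HEK293T, luciferase-tagged ATAD5) are seeded at 2,000 per well, dosed with compound or DMSO vehicle, and incubated 15.5 hr at 37C and 5% CO2. CellTiter-Fluor is added for 30 min before fluorescence is measured.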

[5] = qHTS assay to test for compound auto fluorescence at 590 nm (red) in HepG2 cells (AID 720674)
How it was run: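 Seeding: 2,000 HepG2 cells/well, MEM/10% FBS, overnight 37 C. Dosing: compound vs DMSO. Incubation: 1 hr, 37 C, 5% CO2. Read: fluorescence 540 ex/590 em, Rose Bengal sodium as red reference.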

[6] = qHTS assay to test for compound auto fluorescence at 535 nm (green) in HepG2 cells (AID 720675)
[7] = qHTS assay to test for compound auto fluorescence at 460 nm (blue) in HEK293 cells (AID 720678)
How it was run: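 Cells were seeded and left to adhere for 4-5 hr at 37C. Compounds were then pin-transferred. After an overnight incubation at 37C under 5% CO2, intrinsic fluorescence at 405/460 nm was measured and referenced to triamterene.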

[8] = qHTS assay to test for compound auto fluorescence at 590 nm (red) in HEK293 cells (AID 720679)
How it was run: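 Each well held 2,000 HEK293 cells in medium containing 10% dialyzed FBS. Following 4-5 hr attachment at 37C, 23 nL test compound or DMSO was added; plates sat overnight, and red fluorescence (540/590nm) was recorded.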

[9] = qHTS assay to test for compound auto fluorescence at 535 nm (green) in HEK293 cells (AID 720680)
[10] = qHTS assay to test for compound auto fluorescence at 460 nm (blue) in HEK293 cell free culture (AID 720681)
How it was run: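 Compounds were added to cell-free DMEM with 10% FBS and fluorescence read directly. The blue channel used 405 nm excitation and 460 nm emission, with triamterene as the reference fluorophore.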

[11] = qHTS assay to test for compound auto fluorescence at 535 nm (green) in HEK293 cell free culture (AID 720682)
How it was run: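 No cells present: wells hold DMEM supplemented with 10% FBS, into which compound or vehicle is pinned. Green emission is then recorded (485 nm excitation, 535 nm emission) and scaled to fluorescein.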

[12] = qHTS assay to test for compound auto fluorescence at 590 nm (red) in HEK293 cell free culture (AID 720683)
How it was run: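 Cell-free wells of DMEM with 10% FBS received compound, and intrinsic fluorescence was read at excitation/emission 540/590 nm. Values expressed as equivalence to Rose Bengal sodium.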

[13] = qHTS assay to test for compound auto fluorescence at 590 nm (red) in HepG2 cell free culture (AID 720684)
How it was run: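 Rose Bengal sodium served as the reference for red signal. Test compounds were dispensed into serum-containing MEM (10% FBS) without cells, and plates were read at 540/590 nm.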

[14] = qHTS assay to test for compound auto fluorescence at 460 nm (blue) in HepG2 cell free culture (AID 720685)
How it was run: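 Cell-free plates of MEM plus 10% FBS received 23 nL compound or DMSO vehicle; blue-channel (405/460 nm) intensity scored against triamterene as reference fluorophore.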

[15] = qHTS assay to test for compound auto fluorescence at 535 nm (green) in HepG2 cell free culture (AID 720686)
[16] = qHTS assay for small molecule disruptors of the mitochondrial membrane potential - cell viability (AID 720634; calls by dose curve;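 also: human HepG2 liver cancer cells; series mostly up to about 83 µM; nearly all actives have a fitted effect of over 20% in size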)
How it was run: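 Cytotoxicity was measured by ATP quantitation in HepG2 wells that had first been treated with compound for 1 hr and stained with m-MPI dye; CellTiter-Glo incubation was 30 min at room temperature.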

[17] = qHTS assay for small molecule disruptors of the mitochondrial membrane potential (AID 720635); also: potency is read from the fitted curve at half-maximal effect
How it was run: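 HepG2 cells exposed to compound 1 hr at 37C, then Mito-MPS dye 30 min. Ratio read of aggregate (540/590 nm) versus monomer (490/535 nm) fluorescence.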

[18] = qHTS assay to test for compound auto fluorescence at 460 nm (blue) in HepG2 cells (AID 720687)
How it was run: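 HepG2 cells in MEM with 10% FBS, attached overnight at 37 C, were exposed to compound or DMSO for 1 hr at 37 C, 5% CO2. Blue fluorescence was read at 405/460 nm, with triamterene as reference fluorophore.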

[19] = biological target: Glucocorticoid receptor (Homo sapiens) (UniProt P04150); test: qHTS assay to identify small molecule agonists of the glucocorticoid receptor (GR) signaling pathway (AID 720691; active = well fitted activation curve with a large enough effect in the signal ratio in the repeat runs, not every such curve was filed as active; the % refers to the signal ratio)
Sequence of Glucocorticoid receptor (Homo sapiens) (P04150 whole entry, looked up): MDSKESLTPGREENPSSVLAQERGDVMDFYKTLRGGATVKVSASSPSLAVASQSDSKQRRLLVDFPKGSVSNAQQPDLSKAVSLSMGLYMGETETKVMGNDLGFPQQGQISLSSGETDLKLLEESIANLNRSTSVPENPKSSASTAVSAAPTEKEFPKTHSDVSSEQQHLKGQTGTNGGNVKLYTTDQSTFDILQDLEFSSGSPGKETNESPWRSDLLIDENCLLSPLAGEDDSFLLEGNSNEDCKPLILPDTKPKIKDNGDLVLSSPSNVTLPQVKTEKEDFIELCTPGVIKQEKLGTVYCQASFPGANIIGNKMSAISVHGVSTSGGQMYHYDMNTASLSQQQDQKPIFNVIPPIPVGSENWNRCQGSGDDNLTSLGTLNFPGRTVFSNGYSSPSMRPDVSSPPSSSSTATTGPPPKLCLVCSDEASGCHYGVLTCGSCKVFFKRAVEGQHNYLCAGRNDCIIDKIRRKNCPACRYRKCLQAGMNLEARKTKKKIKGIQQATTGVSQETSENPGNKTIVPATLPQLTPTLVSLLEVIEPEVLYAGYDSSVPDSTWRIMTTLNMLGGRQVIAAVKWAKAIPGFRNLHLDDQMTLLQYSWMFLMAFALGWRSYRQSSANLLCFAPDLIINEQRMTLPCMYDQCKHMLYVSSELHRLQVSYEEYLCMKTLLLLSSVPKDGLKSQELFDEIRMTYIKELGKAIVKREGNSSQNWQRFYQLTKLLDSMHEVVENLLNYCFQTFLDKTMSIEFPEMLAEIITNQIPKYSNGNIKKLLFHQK
How it was run: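 Steps: seed GR-bla HeLa cells, incubate 4 h at 37 C/5% CO2; pin-transfer DMSO-dissolved compounds; incubate 18 h at 37 C; add LiveBLAzer B/G FRET substrate; after 2 h at room temperature, measure fluorescence.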

[20] = biological target: Glucocorticoid receptor (Homo sapiens) (UniProt P04150); test: qHTS assay to identify small molecule antagonists of the glucocorticoid receptor (GR) signaling pathway (AID 720692; active = well fitted inhibition curve with a large enough effect in the signal ratio in the repeat runs, not every such curve was filed as active; the % refers to the signal ratio)
How it was run: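 Antagonism was scored as loss of dexamethasone-driven (5 nM final) reporter signal in HeLa cells bearing a glucocorticoid response element–beta-lactamase construct, after 18 h compound exposure at 37 C and 2 h FRET substrate loading.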
% is scaled to controls: 0 for no effect and ±100 for the full control effect.

CCC(C)(C)C1CCC(O)CC1 (centres undefined)
inactive: Potency [1] | Potency [2] | Potency [3] | Potency [4] | outcome [5] | outcome [6] | Potency [7] | outcome [8] | outcome [9] | Potency [10] | outcome [11] | outcome [12] | outcome [13] | Potency [14] | outcome [15]

Fc1ccccc1[C@@H](F)COC1CCC(Nc2ncnc3[nH]ncc23)CC1 (some centres undefined)
inactive: Potency [1] | Potency [2] | Potency [3] | Potency [16] | outcome [5] | outcome [6] | Potency [7] | outcome [8] | outcome [9] | Potency [10] | outcome [11] | outcome [12] | outcome [13] | outcome [15] | Potency [18] | Potency [19]
active: Potency [17] 2730 nM

CO[C@H]1C=CO[C@@]2(C)Oc3c(C)c(O)c4c(O)c(c5c(c4c3C2=O)=NC2(CCN(CC(C)C)CC2)N=5)NC(=O)/C(C)=C\C=C/[C@H](C)[C@H](O)[C@@H](C)[C@@H](O)[C@@H](C)[C@H](OC(C)=O)[C@@H]1C
inactive: Potency [1] | Potency [2] | Potency [3] | Potency [16] | outcome [6] | Potency [7] | outcome [9] | Potency [10] | outcome [11] | outcome [12] | outcome [13] | outcome [15] | Potency [18] | Potency [19]

Cc1nc2ccccn2c(=O)c1CCN1CCC(C(=O)c2ccc(F)cc2)CC1
inactive: Potency [1] | Potency [2] | Potency [3] | Potency [16] | outcome [5] | outcome [6] | Potency [7] | outcome [8] | outcome [9] | Potency [10] | outcome [11] | outcome [12] | outcome [13] | Potency [14] | outcome [15] | Potency [18] | Potency [19]

CC(C)CCCCCCOC(=O)CCCCC(=O)OCCCCCCC(C)C
inactive: Potency [1] | Potency [2] | Potency [3] | Potency [4] | outcome [5] | outcome [8] | outcome [9] | Potency [10] | outcome [11] | outcome [12] | outcome [13] | outcome [15] | Potency [18] | Potency [19] | Potency [20]

CNCCCC1c2ccccc2C=Cc2ccccc21
inactive: Potency [1] | Potency [2] | Potency [3] | Potency [4] | fluorescence, relative to Rose Bengal [5] -0.202% [at 18.6 µM] | fluorescence, % of fluorescein control [6] -0.0324% [at 18.6 µM] | fluorescence, % of triamterene [7] 0.0209% [at 18.6 µM] | fluorescence, % of fluorescent control [8] -0.279% [at 18.6 µM] | fluorescence, % of fluorescein [9] 0.0057% [at 18.6 µM] | fluorescence, % of fluorescent control [10] 0.01% [at 18.6 µM] | activity change [11] 0.0344% [at 18.6 µM] | fluorescence, % of fluorescent control [12] -0.009% [at 18.6 µM] | fluorescence, % of Rose Bengal [13] 0.549% [at 18.6 µM] | fluorescence, % of fluorescent control [14] -0.0014% [at 18.6 µM] | fluorescence, % of fluorescein control [15] -0.0217% [at 18.6 µM] | fluorescence, % of fluorescent control [18] -0.121% [at 18.6 µM] | Potency [19] | Potency [20]

O=C(O)c1snc(Cl)c1Cl
inactive: Potency [1] | Potency [2] | Potency [3] | Potency [16] | outcome [5] | outcome [6] | outcome [8] | Potency [10] | outcome [11] | outcome [12] | outcome [13] | Potency [14] | outcome [15] | Potency [18] | Potency [19]

C[N+](C)(C)CCOC(N)=O
inactive: Potency [1] | Potency [2] | Potency [3] | Potency [4] | Potency [17] | Potency [7] | outcome [8] | outcome [9] | Potency [10] | outcome [11] | outcome [12] | outcome [13] | Potency [14] | outcome [15] | Potency [18]

OCCSc1ccccc1
inactive: Potency [1] | Potency [2] | Potency [3] | Potency [16] | Potency [17] | outcome [6] | Potency [7] | outcome [8] | outcome [9] | Potency [10] | outcome [11] | outcome [12] | outcome [13] | Potency [14] | outcome [15] | Potency [18] | Potency [19] | Potency [20]

C=CC(C)=CCC=C(C)C
inactive: Potency [1] | Potency [2] | Potency [3] | Potency [16] | outcome [5] | Potency [7] | outcome [8] | outcome [9] | Potency [10] | outcome [11] | outcome [12] | outcome [13] | Potency [14] | outcome [15] | Potency [18]
